MK inhibit: S. pneumoniae MK inhibitors, primary screen, biochemical, PK/LDH-coupled NADH absorbance; AID 555, 2006; inhibition, % at 10 µM; 0.48% of 65,000 active; purified MK, PK/LDH-coupled NADH absorbance 340 nm; mevalonate kinase [Streptococcus pneumoniae D39];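 active means ranked among the strongest by inhibition in the single 10 µM screen, a fixed top-ranked set picked for dose follow-up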
Abs 340nm: compound light absorbance at 340 nm, profiling panel, artefact control, biochemical, MLSMR library, data from PS, PMK, MK assays. compound absorbance at 340 nm, fold over control. fold change at 10 µM. 65,000 tested, under 10 active. AID 708, 2007;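 active means at 10 µM dose, initial 340 nm absorbance at least 2 fold that of control wells; inactive means change under 2 fold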;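 further: initial absorbance extrapolated from kinetic A340 decline of NADH oxidation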
Spn DPM-DC inh: S. pneumoniae DPM-DC inhibitors, primary screen, biochemical, PK/LDH-coupled NADH fluorescence | diphosphomevalonate decarboxylase (Streptococcus pneumoniae D39) | 0.49% of 65,000 active | purified DPM-DC | calls only at 10 µM;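 active means the 320 compounds with the highest percent inhibition in the single-dose primary screen, excluding strongly autofluorescent ones, cut at about 32% in these data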;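 further: kinetic rate of NADH fluorescence loss reporting ADP formed by the decarboxylase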
Autofluor 339: intrinsic fluorescence of library compounds, ex339/em460 – biochemical, MLSMR library, data from DPM-DC assay, artefact control, profiling panel; AID 709, 2007; 5.5% of 65,000 active; compound autofluorescence, ex339/em460 nm, NADH buffer; stronger effect = higher value; 1 = no-compound wells, NADH background; fluorescence fold increase at 10 µM;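 active means at 10 µM, mean starting fluorescence two-fold or more over control wells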;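 further: signal is the first read of a kinetic run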
NADH enzymes: inhibitors of PK/LDH coupling enzymes, profiling panel, artefact control, biochemical, MLSMR library; IC50, µM (top dose mostly 10 µM), for inactives: top-dose inhibition; coupled PK/LDH NADH assays, four targets; AID 774, 2007; 0.02% of 65,000 active;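 active means single-dose screening hits from any of four coupled enzyme assays that gave an IC50 when retested across doses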;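 further: the DPM-DC format reads NADH fluorescence rather than 340 nm absorbance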
PMK inhibit: S. pneumoniae PMK inhibitors, primary screen, biochemical, mevalonate pathway, pilot trial included; phosphomevalonate kinase (Streptococcus pneumoniae D39); inhibition, % at 10 µM; 0.49% of 65,000 active; purified PMK, PK/LDH-coupled NADH absorbance 340 nm;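 active means top-ranked compounds by inhibition in the single 10 µM screen, taking a fixed number of the strongest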;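 further: 0% = full reaction with DMSO carrier and 100% = background rate without enzyme reaction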
* = called active by the depositor; i = inactive; . = no result shown; + = active, no number. Hits are enriched below; roughly 6.3% of the tested compounds scored in any of these assays.

SMILES	MK inhibit	Abs 340nm	Spn DPM-DC inh	Autofluor 339	NADH enzymes	PMK inhibit
CCOC(=O)Cc1c(C)c2c(C)nn(-c3ccccc3)c2oc1=O	0	1.1	i	2.3*	6%	0
O=C(O)c1cc2n(n1)C(C(F)(F)F)CC(c1ccco1)N2 (configuration not stated)	3	1.1	i	1.1	2%	2
CC(=O)C(Sc1nn(C)c(=S)s1)C(=O)Nc1ccccc1 (configuration not stated)	6	1.1	i	1.1	6%	13
COC(=O)c1ccccc1NS(=O)(=O)c1ccc2c3c(cccc13)C(=O)N2	6	1	i	2.8*	16%	15
CCO/C=C1\C(=O)N(c2ccccc2)C(=O)c2ccccc21	17	1.1	.	2.2*	9%	0
Cc1ccc(NC(=O)NC(=O)N(c2ccccc2)S(C)(=O)=O)cc1	4	1	i	1	2%	0
CC(C)Oc1ccc(/C(O)=C2/C(=O)C(=O)N(CCCN3CCOCC3)C2c2ccncc2)cc1 (configuration not stated)	9	1.1	i	1	3%	0
COc1ccc(C2C3=C(CC(C)(C)CC3=O)N(CCN3CCOCC3)C3=C2C(=O)CC(C)(C)C3)cc1	0	1	i	3.4*	6%	0
CCn1nc(NC(=O)c2ccccn2)c2cc3cc(C)ccc3nc21	9	1.1	i	3*	14%	12
Cc1cccc(CNC(=O)c2ccccc2N)c1	6	1.1	.	3.6*	5%	4
COc1ccc2cc(C(c3nnnn3C3CCCC3)N3CCc4ccccc4C3)c(=O)[nH]c2c1 (configuration not stated)	5	1.1	i	1.4	5%	9
COc1ccccc1N1CCN(C(=O)CSc2nnc(NC(=O)C3CC3)s2)CC1	5	0.99	i	1.1	5%	11
CCn1cc(C(=O)O)c(=O)c2cc(F)c(N3CCNCC3)cc21	10	1	.	2.5*	4%	10
COC(=O)c1[nH]c2ccccc2c1NC(=O)CNC1CCCCC1	8	1	i	1.4	10%	12
O=C(c1ccc(Cl)cc1)N1CCN(c2nc(N3CCCCC3)nc(N3CCCCC3)n2)CC1	8	1.1	i	1.2	3%	0
c1ccc(N2CCN(c3nc(NCc4ccco4)c4ccccc4n3)CC2)cc1	3	1	i	1.6	1%	0
Cc1cccc(-c2c3c(=O)n(C)c(=O)n(C)c3cn2-c2ccccc2O)c1	11	1	i	2.6*	10%	0
CC(C)(NO)/C(=N/O)c1cccs1	3	1	i	1.1	3%	6
Cc1ccc2[nH]c(-c3cccc(N)c3)cc2c1	7	1	.	3.8*	9%	10
O=C(c1cc2c(s1)-c1ccccc1OC2)N1CCCC1	9	1.2	.	2.2*	6%	2
CC(=O)NC(Cc1ccccc1C)C(=O)NC1CCN(c2c3c(nc4ncnn24)CCC3)CC1 (configuration not stated)	4	1	i	1.1	6%	14
CCCCS(=O)(=O)c1sc2nc(C)cc(C)c2c1N	8	1.1	i	2*	13%	5
COc1ccc(C2CC(=O)Nc3ccccc3S2(=O)=O)cc1OC (configuration not stated)	0	1	i	1.2	6%	17
Cc1cc(NC(=O)CSc2ccc3nnc(-c4ccc(F)cc4)n3n2)no1	0	1	i	2	7%	13
O=C(c1nnc(-c2ccncc2)o1)c1ccccc1Cl	4	1	i	1	5%	11
SMILES	MK inhibit	Abs 340nm	Spn DPM-DC inh	Autofluor 339	NADH enzymes	PMK inhibit
Cc1ccccc1Cn1cc(NC(=O)c2noc3c2CC(C(C)(C)C)CC3)cn1 (configuration not stated)	5	0.99	i	1.7	2.6µM*	20
CCOC(=O)NC(NCC(O)c1ccccc1)(C(F)(F)F)C(F)(F)F (configuration not stated)	0	1	i	1.1	3%	7
COc1ccccc1C(=O)N1CCN(c2nc3cc(C)c(C)cc3cc2C#N)CC1	7	1	i	2.8*	10%	9
CCCCNC(=O)c1ccc2nc(-c3ccco3)c(-c3ccco3)nc2c1	17	1.1	+	1.9	20%	7
Cc1cccc(Cn2c(=O)c3c(nc4n3CCCN4Cc3ccccc3)n(C)c2=O)c1	7	1	i	1.1	5%	8
CCOC(=O)c1sc2nc(N3CCOCC3)c3c(c2c1N)CCCC3	6	1.1	.	3.7*	7%	7
O=C(CN1CCN(C(=O)c2c(F)cccc2F)CC1)Nc1ccccc1F	0	1	i	1.1	1%	4
Nn1c(SCC(=O)Nc2ccc(F)c(F)c2)nnc1C1CCCCC1	9	1	i	1.1	6%	9
COc1ccc(CCNC(=O)CSc2nnc(CNC(=O)c3ccccc3F)o2)cc1OC	4	1.1	i	1.1	4%	7
CCCc1c(CC)c(=N)c2ccccc2n1C	8	1.1	.	3.5*	6%	3
C=CCn1c(-c2ccc(N)cc2)nc2ccccc21	2	1	.	2.1*	1%	0
CCOC(=O)c1c(C)oc2ccc(NS(=O)(=O)c3ccc4c5c(cccc35)C(=O)N4)cc12	14	1	i	1.4	5%	8
COCCCNC(=O)c1c(N)n(/N=C/c2cccs2)c2nc3ccccc3nc12	0	1.1	.	2.3*	3%	6
O=S(=O)(c1cccc(-c2cn3cc(Cl)ccc3n2)c1)N1CCOCC1	0	1.1	i	1.9	4%	11
CCC(C)NC(=O)c1c(-c2cc(Cl)c(OC)c(Cl)c2)noc1C (configuration not stated)	5	1	i	0.98	6%	6
O=C(CN1C(=O)c2cccc3cccc1c23)N1CCN(c2cccc(Cl)c2)CC1	8	1	i	2.4*	16%	10
CCOC(=O)C1CCN(Cc2ccc(OC)c(C)c2OC)CC1	48*	0.98	i	1	9%	16
CCC(C)c1ccc2oc(-c3ccc(NC(=O)Cn4cnc5c(=O)n(C)c(=O)n(C)c54)cc3)nc2c1 (configuration not stated)	0	1	.	3.7*	0%	0
Cc1ccc(S(=O)(=O)C(C#N)c2nc3ccccc3nc2N2CCC(C)CC2)cc1 (configuration not stated)	6	1	i	1.6	9%	12
N#Cc1nc(COc2ccccc2F)oc1NCCCn1ccnc1	0	1	i	1.1	2%	5
Cn1c(NCCCO)nc2c(c1=O)C1(CCCCC1)Cc1ccccc1-2	7	1.1	.	3.8*	9%	11
